Sampled rows, rich in hits. Any-hit rate of the full collection: about 12%.
USP30 inh = blocks human USP30 ubiquitin-rhodamine cleavage; Q70CQ3; purified USP30, Ub-rhodamine cleavage fluorescence; inhibition, % at 25 µM; 47,000 compounds, 5.3% hits
USP17 inh = human USP17-like deubiquitinase inhibition. A8MUK1. purified USP17, Ub-rhodamine cleavage fluorescence, 3 h. inhibition, % at 50 µM. 47,000 compounds, 6.5% hits
USP8 block = inhibitors of human USP8 deubiquitinase. 47,000 compounds, 4.2% hits. inhibition, % at 20 µM. purified USP8, Ub-rhodamine cleavage fluorescence, 30 min. P40818
* hit, by the source's call. No stated cut-off is given here; in the data, active means inhibition above about 30%; inactive means the rest.

Results for Cc1ccc(OCCNC(=O)c2cc(=O)[nH]c3ccccc23)cc1 ?
USP30 inh: -1.9; USP17 inh: 42.5*; USP8 block: 0.4

How did O=C(Cn1cc2c(n1)CCCCC2)NCc1ccco1 do in these assays?
USP30 inh: -1.7; USP17 inh: -2.9; USP8 block: -8.6

Results for O=C1CSCC(=O)N1c1ccc2c(c1)OCO2 ?
USP30 inh: -3.9; USP8 block: 13.6

What do the screens show for `O=C(NC1CC1)c1cc(=O)[nH]c2ccccc12`?
USP30 inh: -2.5; USP17 inh: -0.1; USP8 block: -0.1

What do the screens show for `CN(C)C(=O)N1CC2(CCN(C(=O)c3cccnc3)CC2)C2(CCNC2=O)C1` (configuration not stated)?
USP30 inh: 11.1; USP17 inh: -8.7; USP8 block: -71.7

Results for COCc1ccc(C(=O)N[C@H](C)c2nc3cc(-c4ccc(OC)cc4)ncn3n2)cc1 ?
USP30 inh: 22.1; USP17 inh: 8.0; USP8 block: 5.3

Results for O=C(c1cc(-c2ccccc2)nn1-c1ccccc1)N1CCN(C(=O)C2CCCO2)CC1 (configuration not stated) ?
USP30 inh: 36.8*; USP17 inh: 8.5; USP8 block: 9.8

What do the screens show for `COC(=O)c1ccccc1NC(=O)c1ccc2c(c1)OCCCO2`?
USP30 inh: 18.5; USP17 inh: 7.2; USP8 block: 9.0

How did Oc1oc(C=Nc2ccc(C(F)(F)F)cc2)c2ccccc12 do in these assays?
USP30 inh: 14.5; USP17 inh: 7.0; USP8 block: 9.1

How did CC(C)Cc1nc2sc3c(NCCN4CCOCC4)ncnc3c2c2c1CCC2 do in these assays?
USP30 inh: -63.6; USP17 inh: -12.7; USP8 block: -16.2

How did COc1ccc(-c2cc(C(=O)OCC(=O)NC(C)c3ccccc3)c3ccccc3n2)cc1OC (configuration not stated) do in these assays?
USP30 inh: -37.6; USP17 inh: 9.8; USP8 block: -4.9

Results for COc1ccc(NC(=O)C2=Cc3ccccc3OC2)cc1 ?
USP30 inh: 33.6*; USP17 inh: 11.9; USP8 block: 13.8

What do the screens show for `O=C(Nc1cccc(F)c1)C1=NOC2(CCNC2)C1` (configuration not stated)?
USP30 inh: -59.9; USP17 inh: -40.1; USP8 block: -218.2

Results for O=C(NCc1ccc(F)cc1)c1cc(OCc2ccccc2)nc2ccccc12 ?
USP30 inh: 31.3*; USP17 inh: 15.7; USP8 block: -64.3

What do the screens show for `Cc1ccc(S(=O)(=O)NC2CC(=O)N(c3cccc(F)c3)C2)cc1` (configuration not stated)?
USP30 inh: 18.7; USP17 inh: 9.1; USP8 block: 7.6

What do the screens show for `CS(=O)(=O)c1ccc2nc(N(Cc3ccccc3)C(=O)c3ccc4ccccc4c3)sc2c1`?
USP30 inh: 6.3; USP17 inh: 8.3; USP8 block: -4.3

What do the screens show for `O=C(Nc1ccc2[nH]ncc2c1)c1ccc(F)cc1`?
USP30 inh: -0.2; USP17 inh: 21.8; USP8 block: -2.0

How did Cc1ccc(F)cc1NC(=O)c1ccccc1Cc1ccccc1 do in these assays?
USP30 inh: 0.4; USP17 inh: 11.6; USP8 block: 6.5

What do the screens show for `O=C(c1ccc2c(c1)N(Cc1ccccc1F)C(=O)c1ccccc1S2(=O)=O)N1CCN(C(=O)c2ccco2)CC1`?
USP30 inh: 28.6; USP17 inh: 37.6*; USP8 block: 12.9

How did O=C(Nc1ccc2c(c1)nc1n2CCCCC1)C1c2ccccc2Oc2ccccc21 do in these assays?
USP30 inh: 8.3; USP17 inh: 48.2*; USP8 block: 6.4

What do the screens show for `CCCc1cc(=O)oc2c(C)c(OCC(=O)NCC(=O)N3CCC4(O)CCCCC4C3)ccc12` (configuration not stated)?
USP30 inh: 5.0; USP17 inh: -9.5; USP8 block: -6.2

How did Cn1nc(C(=O)N2CCCCC2)c2c1-c1ccsc1CC2 do in these assays?
USP17 inh: 15.5; USP8 block: -4.9

What do the screens show for `c1ccc2c(c1)ccc1nnc(-c3ccc4c(c3)OCO4)n12`?
USP30 inh: 57.9*; USP17 inh: 36.9*; USP8 block: -235.5

What do the screens show for `Cc1cc(O)cc2c1C(=O)c1c(O)ccc(O)c1C2=O`?
USP30 inh: -385.1; USP17 inh: -36.6; USP8 block: -59.2

What do the screens show for `COc1cccc(NC(=O)N2CCN(c3nc4ccncc4n(CC(C)C)c3=O)CC2)c1`?
USP30 inh: -0.1; USP17 inh: -2.4; USP8 block: -0.6

Results for CCCCCNC(=O)c1ccc(Cl)c(S(=O)(=O)Nc2ccc(C)c(C)c2)c1 ?
USP30 inh: 2.7; USP17 inh: 3.7; USP8 block: 18.3

How did Cc1nn(-c2ccc(-c3ccccc3)nn2)c(C)c1S(=O)(=O)NC(C)C do in these assays?
USP30 inh: 21.4; USP17 inh: 37.5*; USP8 block: -26.9

What do the screens show for `O=C(/C=C/c1cccc(F)c1)N1CCc2ccccc21`?
USP30 inh: 29.3; USP17 inh: 20.4; USP8 block: 42.0*

How did COc1ccc(NC(=O)Cc2sc(Nc3cccc(OC)c3)nc2O)cc1 do in these assays?
USP30 inh: -26.7; USP17 inh: 1.1; USP8 block: -9.8

How did O=C(CCc1ccccc1)Nc1cc(F)c2nc(N3CCCCC3)ccc2c1 do in these assays?
USP30 inh: -13.8; USP17 inh: 27.6; USP8 block: 70.4*

How did Cc1cc2nc(N3CCCCC3C)c3ccccc3n2n1 (configuration not stated) do in these assays?
USP30 inh: -8.1; USP17 inh: -28.8; USP8 block: -94.8

How did O=C(Cn1c(C(F)(F)F)nc2cc3c(cc21)OCCO3)NC1CCCC1 do in these assays?
USP30 inh: 3.0; USP17 inh: 35.2*; USP8 block: 0.0

Results for CCCCNC(=O)c1cc(-c2ccc(C)cc2)n(C2CCS(=O)(=O)C2)n1 (configuration not stated) ?
USP17 inh: -5.6; USP8 block: 0.2

Results for Cc1ccc(-n2nnc(-c3noc(-c4ccccn4)n3)c2C)cc1 ?
USP30 inh: -9.0; USP17 inh: -5.3; USP8 block: -8.5

Results for Cn1nc(-c2ccccc2)c(CO)c1SCc1ccc(Cl)cc1 ?
USP30 inh: 21.8; USP17 inh: 15.8; USP8 block: 13.3

How did Cc1ccc(C(C)NC(=O)c2cccc(-c3cnc(N4CCCC4)nc3)c2)cc1 (configuration not stated) do in these assays?
USP30 inh: -10.3; USP17 inh: 11.0; USP8 block: 2.3

Results for COc1ccc(-c2cc(C(=O)Nc3cccc(C#N)c3)nn2C2CCS(=O)(=O)C2)cc1 (configuration not stated) ?
USP30 inh: 19.0; USP17 inh: 38.9*; USP8 block: 22.7

How did CC(C)Cc1nc2sc3c(NCc4ccccc4)ncnc3c2c2c1COC(C)(C)C2 do in these assays?
USP30 inh: 63.7*; USP17 inh: 23.1; USP8 block: 6.1

Bioassay records deposited in PubChem by Buhrlage Lab, Dana-Farber Cancer Institute and Novartis Institutes for BioMedical Research (Cambridge, Mass).
